High-throughput results deposited in PubChem by National Center for Advancing Translational Sciences (NCATS).
D1 ag = agonists of human D1 dopamine receptor; P21728; HEK293 T-REx D1 cells, calcium flux, agonist mode; activation, % at 2 µM; 1% of 360,000 active; also: 0% is about no effect
Target sequence (P21728 whole entry, looked up): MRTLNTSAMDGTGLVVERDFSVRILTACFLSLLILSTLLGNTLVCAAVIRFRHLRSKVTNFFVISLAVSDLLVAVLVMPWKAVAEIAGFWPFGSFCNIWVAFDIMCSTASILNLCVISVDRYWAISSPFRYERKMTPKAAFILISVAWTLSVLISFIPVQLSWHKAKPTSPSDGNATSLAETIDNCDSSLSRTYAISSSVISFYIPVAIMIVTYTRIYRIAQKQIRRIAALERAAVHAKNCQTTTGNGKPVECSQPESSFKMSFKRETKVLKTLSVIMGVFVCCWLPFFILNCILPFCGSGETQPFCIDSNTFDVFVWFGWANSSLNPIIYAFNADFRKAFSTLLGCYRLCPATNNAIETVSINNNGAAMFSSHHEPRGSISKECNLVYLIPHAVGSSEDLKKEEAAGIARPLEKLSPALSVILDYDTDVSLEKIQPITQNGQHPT
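Inducible HEK293 T-REx D1 cells, force-coupled to calcium signalling, were plated at 4000 cells/well with tetracycline and held overnight at 30 C. After no-wash calcium dye loading, compound-evoked calcium rise over 180 s flagged agonists.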
TRHR PAM = allosteric enhancers of human TRH receptor; enhancement, % at 2 µM; TRHR cells, fluo-8 calcium fluorescence, EC20 TRH enhancement; 0.66% of 360,000 active; P34981; in the data active = enhancement above about 30%; also: 0% is about no effect
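TRHR-expressing cells loaded with fluo-8 calcium dye were read kinetically (ex 480/em 530) during compound addition, then stimulated with an EC20 of TRH (10 nM final). Enhancement of the Gq-mediated intracellular calcium response was scored.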
D1 potentiator = potentiators of human D1 dopamine receptor; potentiation, % at 10 µM; AID 504651; HEK293 TREx D1 cells, calcium flux, dopamine EC20 potentiation; 0.036% of 360,000 active; P21728; in the data active = potentiation above about 30%; also: 0% is about no effect
TRHR agonist = activates the human TRH receptor. P34981. TRHR cells, calcium flux fluo-8, FDSS agonist mode. activation, % at 2 µM. 0.18% of 360,000 active. AID 493084; also: 0% is about no effect
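TRHR-expressing cells loaded with fluo-8 calcium dye; 23 nL library compound pin-transferred, kinetic FDSS fluorescence (Ex 480/Em 530) recorded about 180 s for agonist-induced calcium release, before a 10 nM TRH EC20 addition for potentiator mode.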
D1 antag = antagonists of human D1 dopamine receptor; P21728; HEK293 TREx D1 cells, calcium flux, dopamine EC80; active compounds read low; activity change, negative = inhibition, % at 10 µM; 3.2% of 360,000 active; in the data active = activity change below about -30%; also: % is scaled to controls: 0 for no effect and ±100 for the full control effect
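Allosteric or orthosteric antagonism assessed as attenuation of the calcium response to EC80 dopamine, added 180 s after compound, in induced HEK293 Trex D1 cells loaded with no-wash calcium dye.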
The depositor's hits bear a star; nt = not tested or not shown; ! = not confirmed by another sample. Compounds with a hit are over-represented: about 4.7% of the library has one in this group of screens. Rule as the data show it, unless noted: active = activation above about 30%; inactive = the rest.

SMILES	D1 ag	TRHR PAM	D1 potentiator	TRHR agonist	D1 antag
COCc1cc(C)nc(OCC(=O)N/N=C/c2ccc(C)cc2)c1C#N	3.1	0.0	-2.2	-0.5	-57.1*
CCOC(=O)c1ccc(NC(=O)Nc2c[nH]c(=O)[nH]c2=O)cc1	4.3	3.7	-5.0	-0.4	6.6
Cc1nnc2ccc(N3CCN(C(=O)c4ccccc4)CC3)nn12	0.4	0.2	-1.6	0.1	-61.6*
CCCCNC(=O)Cn1cnc2ccc(S(=O)(=O)N3CCC(C)CC3)cc2c1=O	3.6	-5.4	-1.4	0.0	0.2
O=C(COC(=O)CCC(=O)c1ccc(F)cc1)Nc1ccccc1	0.0	-2.3	-0.9	-0.1	7.4
CCC(=O)N1CCc2cc(Br)cc(S(=O)(=O)CCC(=O)Nc3cccc(Cl)c3)c21	0.8	-0.5	2.0	-0.2	-0.9
Cc1nn(-c2ccc(F)cc2)c(-n2cccc2)c1C(=O)NCCc1ccc(Cl)cc1	22.5	-5.6	-1.6	2.6	-7.1
Cc1ccc(C(=O)CSc2nc(-c3ccccc3)ccc2C#N)cc1	35.9*	-3.3	-2.2	10.7	-10.8
C=CCn1c(SCc2ccc(OC)cc2)nnc1-c1cccnc1	3.4	-1.4	1.1	0.1	0.8
O=C(Nc1nc2ccccc2s1)NC1CCCCC1	7.3	8.7	-6.0	2.0	-6.3
CCc1ccc(OC(C)C(=O)N2CCC(c3nc4ccccc4s3)CC2)cc1 (stereo unspecified)	5.9	-6.2	0.0	1.5	0.3
COc1ccc(NC(=O)CC2SC(=NCC3CCCO3)NC2=O)cc1 (stereo unspecified)	3.1	-6.4	-10.8	0.0	-46.9*
CC(C)OCCCNC(=O)c1ccc2c(c1)NC(=O)c1ccccc1S2	3.3	-2.5	-2.6	-0.1	1.1
CCCC(=O)N(c1ccc2oc(-c3ccccc3)c(C(=O)OCC)c2c1)S(=O)(=O)c1ccc(C)cc1	0.1	0.2	-1.6	-0.6	9.8
S=C(NCc1ccccc1)N1CCN(c2ccccc2)CC1	6.6	-3.8	-8.4	-0.2	-30.8*
COc1ccc(-c2nc(SCC(=O)NC3CCCC3)c(-c3ccccc3)[nH]2)cc1OC	0.5	0.4	0.4	-1.3	2.3
OCCNc1nc(NCCC2=CCCCC2)nc(N2CCOCC2)n1	1.0	4.0	-12.2	-0.2	-54.3*
CCc1nnc(N/N=C\c2ccc(OC(C)=O)c(OC)c2)n1N	1.0	1.5	0.1	-0.4	5.2
CN(C)C(=O)N(CCCN1CCOCC1)Cc1cccc2ccccc12	1.5	-6.5	-14.3	-0.1	-48.9*
O=C(C1=C[C@H](c2ccc(Br)cc2)C[C@H](OCc2ccc(CO)cc2)O1)N1CCOCC1	2.3	4.4	-1.9	0.4	-33.0*
CCn1nc(C)c(CCN(C)C(=O)Nc2cc(OC)c(OC)c(OC)c2)c1C	0.0	1.0	-0.2	-0.1	-0.9
COc1ccc(CNC(=S)Nc2ccc(Br)cc2)cc1	36.8*	-2.1	-7.0	2.0	-5.4
COc1ccc(Cn2c(-c3ccccc3)nc3c(c(=O)c4ccccc4n3C)c2=O)cc1	8.2	1.1	40.4*	1.1	6.4
CCc1sc(C(=O)NCCc2ccc(S(N)(=O)=O)cc2)cc1Br	-0.7	-4.0	-2.3	-0.1	-30.3*
Cc1ccc(C)c(NC(=O)c2nnn(CC(=O)Nc3cccc(C)c3C)c2N)c1	1.4	5.0	0.6	1.5	2.7
SMILES	D1 ag	TRHR PAM	D1 potentiator	TRHR agonist	D1 antag
O=C(Cn1c(-c2cccs2)cc2ccccc21)NCCCN1CCN(c2ccccc2F)CC1	0.8	1.1	-5.3	0.1	-62.5*
Cc1onc(-c2ccccc2Cl)c1C(=O)Nc1ccc(Cl)cn1	1.5	31.1*	0.4	-1.0	5.4
O=C(Nc1nnc(C(F)(F)F)s1)c1ccc(Br)s1	37.4*	-8.3	-7.1	5.0	-43.2*
CCOC(=O)c1c(C)[nH]c(C)c1S(=O)(=O)N(C)CC(=O)Nc1cc(C)ccc1OC	0.3	-1.9	-7.1	-0.6	-40.1*
CCn1c(C(=O)NCc2ccc(F)cc2)cc2oc3ccccc3c21	-0.9	0.2	-2.4	-0.7	3.8
c1ccc(N2OCC3Cn4c(nc5ccccc54)C32)cc1 (stereo unspecified)	5.0	8.2	-3.3	-0.1	-36.1*
